Usually inhibition stands for the relative decrease from the control value, in per cent.

The target of the assay is Hexose transporter 1 (Plasmodium falciparum) (UniProt O97467). In words: ST_JUDE_LEISH: Cytotoxicity at 2uM final concentration against transgenic Leishmania Mexicana promastigotes LmPfHT that are glucose transport deficient and complemented with the Plasmodium falciparum hexose transporter. Activity is measured by DNA content using SYBR green in vitro. It is filed as functional.
As to `CC1CCNc2ccc(Cc3cnc(N)nc3N)cc21` (stereo not given), the inhibition turned out to be 1.47%.

For `N#Cc1ccc(CN2CCC(Oc3ccc(NC(=O)c4cccs4)cc3Cl)CC2)cc1`, the inhibition turned out to be 10.5%. For `Cc1ccc(O)cc1Nc1ccnc2cc(-c3csc(CN(C)CCN(C)C)n3)ccc12`, the inhibition was -0.87%. In the case of `CCN(CC)CCCN1CCN(C(=O)c2cccc(-c3noc(C(F)(F)F)n3)c2)CC1`, the inhibition was 4.63%.

`Cc1ccc(Oc2c(-c3ccccc3CN3CCCC3CN(C)C)cnn(C)c2=O)cn1` (stereo not given): the inhibition came out at 4.63%.

On to `CC(C)c1ccc(CN2CCCCC(NC(=O)c3cc(-c4ccccc4F)cs3)C2)cc1` (stereo not given), for which the inhibition was 8.1%. For the compound `CN1CC[C@@H](Oc2cc(CNC(=O)c3ccc(-c4ccc(Cl)cc4)s3)ccc2C(F)(F)F)C1`, the inhibition was -1.98%.

For the compound `Cc1ccc(C(=O)Nc2cc(S(=O)(=O)N3CCCC3)ccc2OCC(F)(F)F)cc1`, the inhibition worked out at 4.19%. In the case of `CC1CN(c2cnn(C/C=C/c3ccc(NC(=O)c4ccc(Cl)cc4)cc3)c(=O)c2Cl)CC(C)N1` (stereo not given), the inhibition was -0.3%. For `COc1cc(C(=O)Nc2ccc(-c3nc4ccccc4[nH]3)cc2)cc(OC)c1OC`, the inhibition was 2.26%. As for `COc1cc(NCC(O)CNc2cc(OC)c3ccccc3n2)nc2ccccc12`, the inhibition came out at 12.5%. With `CC1CN(c2ccc3occ(C(=O)Nc4ccc(-c5ccncc5)c(Cl)c4)c3c2)CC(C)N1C` (stereo not given), the inhibition was 3.33%.

As to `Cc1ccc(NC(=O)c2ccc3ncccc3c2)cc1OC1CCN(C(C)C)C1` (stereo not given), the inhibition came to 10.2%. As to `Oc1ccc(CCNCCCCCCNCCc2ccc(-c3ccccc3)cc2)cc1O`, the inhibition was found to be 1.69%. Regarding `COc1ccccc1N1CCN(C(C(=O)NCc2ccc3c(c2)OCO3)c2ccc3c(c2)OCCCO3)CC1` (stereo not given), the inhibition came to 1.04%.

For the compound `Cc1cccc2nc(-c3ccc(-c4ccc(CN5CCN(c6ccc(C#N)cn6)CC5)cc4)s3)[nH]c12`, the inhibition came out at 6.3%. `Cc1cccc2nc(-c3ccc(-c4cccc(NC(=O)Nc5cccc(C#N)c5)c4)cc3)[nH]c12`: the inhibition is -0.19%.

In the case of `COc1cccc(CNC(=O)c2ccnc(-c3ccc(CNCCOc4ccccc4)cc3)c2)c1`, the inhibition turned out to be 1.69%. Consider `CCc1cn2c3c(cc(C(=O)N[C@@H](Cc4cccc(F)c4)[C@H](O)CNC4CCCCC4)cc13)N(C)S(=O)(=O)CC2`, for which the inhibition is -1.06%. Under `c1ccc2c(c1)ncn2-c1ccnc(Nc2ccncc2)n1` stands 6.42%.

Turning to `Cc1cc(=NN=Cc2ccc(F)cc2)c2cc(C(F)(F)F)ccc2[nH]1`, the inhibition was determined as 2.57%. Under `CCN(CC)c1ccc2nc(N)nc(N)c2c1` stands 16.5%.

Regarding `CCCCN1Cc2c(n(CC(=O)Nc3ccccc3)c3cc(-c4ccccc4)nn3c2=O)C1=O`, the inhibition worked out at 1.92%. As to `N#CCCN1CCN(Cc2cccc(-c3ccc(-c4nc5cc(C(F)(F)F)ccc5[nH]4)cc3)c2)CC1`, the inhibition came to 2.73%. Turning to `COC(=O)c1ccc2nc(-c3ccc(/C=C/C(=O)NC4CCN(Cc5ccccc5)CC4)cc3)[nH]c2c1`, the inhibition was determined as 5.26%. As to `CC(C)COc1ccc(Cl)cc1Cc1ccc(-c2nc3cc(CCN(C)C)ccc3[nH]2)o1`, the inhibition was 4.3%. Take `CN1CCCN(Cc2ccc(-c3ccc(NS(=O)(=O)c4cccc5cccnc45)cc3)cc2)CC1`: the inhibition turned out to be 3.68%. As to `Cc1cc(N[C@@H](Cc2ccccc2)C(=O)NCCOc2ccccc2)nc(NCC2CCCCC2)n1`, the inhibition stood at 6.54%.

As for `COc1ccc2[nH]c(C)cc(=NN=Cc3ccc(F)cc3)c2c1`, the inhibition came out at 5.21%.

Consider `Cc1sc(N2CCN(C)CC2)nc1C(=O)Nc1ccc(F)cc1C(F)(F)F`, for which the inhibition came out at 2.2%. For the compound `O=c1[nH]nc(-c2ccc(N3CCCC3)c([N+](=O)[O-])c2)c2ccccc12`, the inhibition amounted to 3.31%.

On to `NC1CCN(Cc2ccc(-c3cccc(-c4nc5ccccc5[nH]4)c3)cc2)C1` (stereo not given), for which the inhibition was 5.29%. On to `CC(CN(C)C)C(=O)Nc1cccc(-c2ccc(-c3nc4ccccc4[nH]3)cc2)c1` (stereo not given), for which the inhibition was determined as 9.79%. The result for `COc1cccc(Nc2nc(N)c3ccccc3n2)c1` reads 18.8%.

As to `O=C(Nc1cccc(OC2CCN(Cc3ccc(F)cc3)CC2)c1)c1ccc(C(F)(F)F)cc1`, the inhibition stood at 0.67%. As for `Oc1ccc(CCNCCCCCCNCCCc2ccc(Cl)cc2)cc1O`, the inhibition turned out to be 4.13%.

Take `O=C(Nc1ccccc1O)c1ccc(Oc2cccc(C(=O)Nc3ccccc3O)c2)cc1`: the inhibition worked out at 4.01%. Consider `Cc1ccccc1C1CCN(C2CCC(NC(=O)/C=C/c3cc(F)ccc3F)CC2)CC1` (stereo not given), for which the inhibition was 2.73%. As for `CC(C)N1CCN(c2ccc(OCCCN3CCN(c4cccc(Cl)c4Cl)CC3)c(C(F)(F)F)c2)CC1`, the inhibition amounted to 1.13%. The result for `COc1ccc(NC(=O)Nc2cc(C)nc3ccccc23)cc1Cl` reads 8.02%.

The values are drawn from ChEMBL document CHEMBL3433997, “St. Jude Leishmania screening dataset” (2016).
